Laboratory results from publication PMC8384837, “Expanding the binding specificity for RNA recognition by a PUF domain”.

biological target: PUM1 PUF domain R1-RWT (Homo sapiens, UniProt Q14671 828-1176, S863R;R864W;Q867T); assay: yeast three-hybrid, YBZ-1, SC-Leu-His + 0.5 mM 3-AT, 4 days; settings: tags: N-Gal4 AD-HA kept; label: inside an RPR1-promoter hybrid RNA with tandem MS2 sites; ssRNA
Method in brief: (§1)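 The interaction score is the log change in variant frequency from input to selection. Scores were computed in log2 with a pseudocount of 1 for absent variants, using Illumina sequencing of PCR-amplified repeat regions. The input came from four days on SC-Leu and the selection from four days on SC-Leu-His + 0.5 mM 3-AT. The cells were strain YBZ-1 (LexA–MS2 coat fusion, HIS3 reporter) co-expressing Pumilio-1 PUF domain libraries and matching RNA elements from a centromeric plasmid.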

Chain of PUM1 PUF domain R1-RWT (Q14671 828-1176 S863R/R864W/Q867T): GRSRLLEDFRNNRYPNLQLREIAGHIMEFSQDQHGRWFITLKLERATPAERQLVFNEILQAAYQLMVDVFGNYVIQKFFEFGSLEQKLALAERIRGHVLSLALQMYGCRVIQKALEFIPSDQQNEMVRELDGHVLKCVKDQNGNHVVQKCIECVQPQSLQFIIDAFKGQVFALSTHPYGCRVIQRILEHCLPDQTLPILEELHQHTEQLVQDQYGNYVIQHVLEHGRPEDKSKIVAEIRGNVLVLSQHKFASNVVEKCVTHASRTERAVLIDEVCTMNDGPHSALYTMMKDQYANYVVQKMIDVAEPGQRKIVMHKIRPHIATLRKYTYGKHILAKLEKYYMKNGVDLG

Going from “GGCUAGAACUAGUGGAUCCCCCGGCGCCCGGCGGCUCGAGCCCGGGUAAGUGUAAAUGGUCUGCAUGCCGCCGGGCGCCAUGCCUGCAGGUCGACUCUAGAAAACAUG” to “GGCUAGAACUAGUGGAUCCCCCGGCGCCCGGCGGCUCGAGCCCGGGUAAGUGUAAAUCGUCUGCAUGCCGCCGGGCGCCAUGCCUGCAGGUCGACUCUAGAAAACAUG”, the binding signal rises from 0.98 log2 enrichment (interaction score) to 5.45 log2 enrichment (interaction score).

In the case of “GGCUAGAACUAGUGGAUCCCCCGGCGCCCGGCGGCUCGAGCCCGGGUAAGUGUAAAUUGUCUGCAUGCCGCCGGGCGCCAUGCCUGCAGGUCGACUCUAGAAAACAUG”, the binding signal is reported as 4.77 log2 enrichment (interaction score).

biological target: PUM1 PUF domain R7-RNK (Homo sapiens, UniProt Q14671 828-1176, S1079R;E1083K); assay: as above; settings: tags: N-Gal4 AD-HA kept; label: inside an RPR1-promoter hybrid RNA with tandem MS2 sites; ssRNA
Method in brief: as §1

Chain of PUM1 PUF domain R7-RNK (Q14671 828-1176 S1079R/E1083K): as the sequence (Q14671 828-1176 S863R/R864W/Q867T) above, with R36S, W37R, T40Q, S252R, E256K counted along it

Going from “GGCUAGAACUAGUGGAUCCCCCGGCGCCCGGCGGCUCGAGCCCGGGUAAGUAUAAAUAGUCUGCAUGCCGCCGGGCGCCAUGCCUGCAGGUCGACUCUAGAAAACAUG” to “GGCUAGAACUAGUGGAUCCCCCGGCGCCCGGCGGCUCGAGCCCGGGUAAGUCUAAAUAGUCUGCAUGCCGCCGGGCGCCAUGCCUGCAGGUCGACUCUAGAAAACAUG”, the binding signal rises from 2.99 log2 enrichment (interaction score) to 3.45 log2 enrichment (interaction score).

In the case of “GGCUAGAACUAGUGGAUCCCCCGGCGCCCGGCGGCUCGAGCCCGGGUAAGUGUAAAUAGUCUGCAUGCCGCCGGGCGCCAUGCCUGCAGGUCGACUCUAGAAAACAUG”, the binding signal is reported as 2.47 log2 enrichment (interaction score).

biological target: PUM1 PUF domain R5-TRA (Homo sapiens, UniProt Q14671 828-1176, C1007T;Q1011A); assay: as above; settings: tags: N-Gal4 AD-HA kept; label: inside an RPR1-promoter hybrid RNA with tandem MS2 sites; ssRNA
Method in brief: as §1

Chain of PUM1 PUF domain R5-TRA (Q14671 828-1176 C1007T/Q1011A): as the sequence (Q14671 828-1176 S863R/R864W/Q867T) above, with R36S, W37R, T40Q, C180T, Q184A counted along it

Going from “GGCUAGAACUAGUGGAUCCCCCGGCGCCCGGCGGCUCGAGCCCGGGUAAGUGUGAAUAGUCUGCAUGCCGCCGGGCGCCAUGCCUGCAGGUCGACUCUAGAAAACAUG” to “GGCUAGAACUAGUGGAUCCCCCGGCGCCCGGCGGCUCGAGCCCGGGUAAGUGUUAAUAGUCUGCAUGCCGCCGGGCGCCAUGCCUGCAGGUCGACUCUAGAAAACAUG”, the binding signal rises from 1.91 log2 enrichment (interaction score) to 2.4 log2 enrichment (interaction score).

With “GGCUAGAACUAGUGGAUCCCCCGGCGCCCGGCGGCUCGAGCCCGGGUAAGUGUAAAUAGUCUGCAUGCCGCCGGGCGCCAUGCCUGCAGGUCGACUCUAGAAAACAUG” the binding signal was 2.82 log2 enrichment (interaction score).
